PubChem BioAssay AID1347418 (Sanford-Burnham Center for Chemical Genomics, 2020)
Screen size: about 1,300 compounds; about 750 (58%) were called active. Some of the results follow. Residues, ends and D or L forms follow the SMILES beside them. *: point of attachment. Cbz = O=C(OCc1ccccc1)*

The compounds below were run against Sulfhydryl oxidase 1 (Homo sapiens) (UniProt O00391) (assay: inhibition of human sulfhydryl oxidase QSOX1 – biochemical, ROS-Glo H2O2 luminescence, HTS, primary screen (AID 1347418)). Settings: recombinant QSOX1, ROS-Glo H2O2 luminescence; at 12.5 µM; hits give high values; active = any value above zero.
Sequence of Sulfhydryl oxidase 1 (Homo sapiens) (O00391 whole entry, looked up): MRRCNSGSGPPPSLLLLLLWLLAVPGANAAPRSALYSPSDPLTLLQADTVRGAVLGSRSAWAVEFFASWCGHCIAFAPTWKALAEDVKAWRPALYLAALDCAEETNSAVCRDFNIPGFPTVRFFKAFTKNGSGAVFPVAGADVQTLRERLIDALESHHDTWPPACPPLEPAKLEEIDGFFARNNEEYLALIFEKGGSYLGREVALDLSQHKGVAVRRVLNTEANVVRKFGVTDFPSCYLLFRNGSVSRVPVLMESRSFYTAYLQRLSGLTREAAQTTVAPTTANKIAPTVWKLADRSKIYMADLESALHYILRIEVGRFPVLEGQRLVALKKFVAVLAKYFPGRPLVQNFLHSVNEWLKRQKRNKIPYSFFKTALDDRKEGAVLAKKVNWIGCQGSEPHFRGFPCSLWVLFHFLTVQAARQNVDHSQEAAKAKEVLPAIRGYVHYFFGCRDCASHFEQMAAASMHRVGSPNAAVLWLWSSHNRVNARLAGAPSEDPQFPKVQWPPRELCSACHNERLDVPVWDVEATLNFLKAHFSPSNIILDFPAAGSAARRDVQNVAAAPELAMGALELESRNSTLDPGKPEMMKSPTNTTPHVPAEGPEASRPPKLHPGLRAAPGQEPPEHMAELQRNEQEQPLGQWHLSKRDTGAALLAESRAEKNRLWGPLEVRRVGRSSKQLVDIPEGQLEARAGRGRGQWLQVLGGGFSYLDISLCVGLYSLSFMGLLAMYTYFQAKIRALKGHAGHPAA

inhibition, inactive:
COC(=O)C1=C(C)NC(C)=C(C(=O)OC(C)(C)CN(C)CCC(c2ccccc2)c2ccccc2)C1c1cccc([N+](=O)[O-])c1 (configuration not stated) -1.4%
CCc1c(C)[nH]c2c1C(=O)C(CN1CCOCC1)CC2 (configuration not stated) -0.8%
CO/N=C(\C(=O)N[C@@H]1C(=O)N2C(C(=O)O)=C(CSc3nc(=O)c(O)nn3C)CSC12)c1csc(N)n1 (some centres not stated) -1.9%
Cc1nnc(SCC2=C(C(=O)O)N3C(=O)[C@@H](NC(=O)Cn4cnnn4)[C@H]3SC2)s1 -3.9%
CC1(C)CCC(NC(=O)[C@@H](N)CCC(=O)O)CC1 -1.9%
CC(C)(C)[C@]1(O)CCN2C[C@H]3c4ccccc4CCc4cccc(c43)[C@@H]2C1 -0.1%
CCN(CC)CCNC(=O)c1cc(Cl)c(N)cc1OC -4.7%
CC(C)[C@H](NC(=O)OCc1ccccc1)C(=O)N[C@H](C=O)Cc1ccccc1 (Cbz-Val-Phe-aldehyde) -1.6%
O=C1N=C(O)C(c2ccccc2)(c2ccccc2)N1 -3.8%
c1ccc([C@H]2CN3CCSC3=N2)cc1 -2.6%
O=C(O)C1=CCCNC1 -2.5%
CCCOC(=O)c1c(-c2ccccc2)nc(CC)c(C(=O)SCC)c1CCC -3.6%
N[C@@H](CS(=O)O)C(=O)O -2.6%
[Li+] 0%
O=C1N(c2ccccc2)c2ccccc2C1(Cc1ccncc1)Cc1ccncc1 -3.5%
O=C(O)c1cc(=O)cc(C(=O)O)[nH]1 -2%
CCn1c(=O)[nH]c2cc(Cl)c(Cl)cc21 -5.4%
NC(=O)C(=O)O -8.6%
CCCCC[C@H](CC(=O)NO)C(=O)N[C@H](C(=O)N1CCC[C@H]1CO)C(C)C -6.2%
Cc1nc2c([nH]1)c(=O)n(C)c(=O)n2Cc1ccco1 -1.4%
CN(C(=O)CCCOc1ccc2[nH]c(=O)ccc2c1)C1CCCCC1 -1.6%
CN(C)CC[C@@H](c1ccc(Cl)cc1)c1ccccn1 0%
Cc1ccc(S(=O)(=O)N[C@@H](Cc2ccccc2)C(=O)CCl)cc1 -8.2%
O=C(O)C1=CCNCC1 -1.6%
O=C1C(SCCO)=C(SCCO)C(=O)c2ccccc21 -58.7%
CCN1C(=O)C=CC1=O -3.8%
COc1ccc(CCN(C)CCCC(C#N)(c2ccc(OC)c(OC)c2)C(C)C)cc1OC (configuration not stated) -2.4%
O=C(O)c1cc(=O)c2c(Cl)cc(Cl)cc2[nH]1 -1%

inhibition, active:
Nc1ccc(N2C(=O)c3ccccc3C2=O)c(Cl)c1 10.7%
O.O.[NH2-].[NH2-].[NH2-].[NH2-].[NH2-].[NH2-].[NH2-].[NH2-].[NH2-].[NH2-].[NH2-].[NH2-].[NH2-].[NH2-].[Ru].[Ru].[Ru] 20.7%
CN(C)CCCN1c2ccccc2CCc2ccccc21 11.1%
C[C@]12CC[C@@H]3c4ccc(O)cc4CC[C@H]3[C@@H]1CC[C@@H]2O 5.6%
O=C(O)c1ccccc1Nc1cccc(OCc2ccc3ccccc3n2)c1 7.4%
CCN(CC)C(=O)c1ccc(O)c(OC)c1 6.8%
CC1CN(S(=O)(=O)c2cccc3cnccc23)CCN1 (configuration not stated) 3%
Cn1cnc([N+](=O)[O-])c1Sc1ncnc2nc[nH]c12 0.2%
O=C1Nc2ccc(I)cc2/C1=C/c1cc(Br)c(O)c(Br)c1 1.3%
CCCCCCCCCCCCCCC[C@H](O)[C@H](N)CO 7.8%
N[C@@H](Cc1cnc[nH]1)C(=O)O 1.5%
O=C1c2ccccc2-c2n[nH]c3cccc1c23 12.7%
O=C(O)C1CCCNC1 (configuration not stated) 1%
C#CCCN 0.1%
CN1CCN(C2=Nc3ccccc3Oc3ccc(Cl)cc32)CC1 1.9%
O=C1/C(=C/c2ccsc2)CC/C1=C\c1cccs1 3.3%
COc1ccccc1N1CCN(CCCNc2c(C)c(=O)n(C)c(=O)n2C)CC1 7.4%
O=c1cc(-c2ccccc2F)[nH]c2cc3c(cc12)OCO3 4.4%
CCn1ccnc1CC1COc2ccccc2O1 (configuration not stated) 0.9%
Clc1ccc(C(c2ccccc2Cl)C(Cl)Cl)cc1 (configuration not stated) 22.6%
Cc1nc(N=NC2=[C+]C3=C(C=C([N+](=O)[O-])[C+]=C3S(=O)(=O)[O-])C(S(=O)(=O)[O-])=[C+]2)c(COP(=O)([O-])O)c(C=O)c1O 2.8%
CN(C)[C@@H]1C(=O)C(C(N)=O)=C(O)[C@@]2(O)C(=O)C3=C(O)c4c(O)ccc(Cl)c4[C@@H](O)[C@H]3C[C@@H]12 9.5%
CC(C(O)c1ccc(O)cc1)N1CCC(Cc2ccccc2)CC1 (configuration not stated) 7.3%
CC[C@H]1CN2CCc3cc(OC)c(OC)cc3[C@@H]2C[C@@H]1C[C@H]1NCCc2cc(OC)c(OC)cc21 1.7%
CN(C)CC[C@@H](c1ccc(Br)cc1)c1ccccn1 7.7%
COC(=O)[C@H]1[C@H]2C[C@@H]3c4[nH]c5cc(OC)ccc5c4CCN3C[C@H]2C[C@@H](OC(=O)c2cc(OC)c(OC)c(OC)c2)[C@@H]1OC 11.6%
O=C(O)c1cccnc1Nc1cccc(C(F)(F)F)c1 3.2%
CC(=O)N[C@@H](CS)C(=O)O 1.8%
CCCN1C[C@H](CSC)C[C@@H]2c3cccc4[nH]cc(c34)C[C@H]21 7.8%
CCOC(=O)c1ncn2c1CN(C)C(=O)c1cc(F)ccc1-2 0.3%
CC(C)COCC(CN(Cc1ccccc1)c1ccccc1)N1CCCC1 (configuration not stated) 9.6%
COC1=C(OC)C(=O)c2ccccc2C1=O 6.2%
COc1cc(C(O)CO)ccc1OS(=O)(=O)O (configuration not stated) 0.6%
O=S(=O)(c1cccc2c(I)cccc12)N1CCCNCC1 8.3%
CC(C)NCC(O)COc1cccc2[nH]ccc12 (configuration not stated) 1.4%
Brc1c(Br)c(Br)c2[nH]cnc2c1Br 3.9%
O=c1onc2cnc3ccccc3n12 1.7%
COc1ccccc1OCCNCC(O)COc1cccc2[nH]c3ccccc3c12 (configuration not stated) 1.9%
O=c1c(O)c(-c2ccc(O)cc2O)oc2cc(O)cc(O)c12 41.5%
